# Measurements from PubChem BioAssay AID1508602 (The Scripps Research Institute Molecular Screening Center, 2020).
# “And” between values parts separate entries of the source, which are not always exact repeats. Identical values can stand only once. In all, about 650,000 compounds went through this assay and about 6,800 (1%) were called active. No stated cut-off is given here; in the data, active means activation above about 4.9%; inactive means the rest. The list comes from a sample in which actives are over-represented; it also holds similar structures and randomly drawn compounds. Where a structure was tested more than once in an assay, its records may differ in their call.
# Target: G-protein coupled receptor 151 (Homo sapiens) (UniProt Q8TDV0)
# Sequence (Q8TDV0 whole entry, looked up): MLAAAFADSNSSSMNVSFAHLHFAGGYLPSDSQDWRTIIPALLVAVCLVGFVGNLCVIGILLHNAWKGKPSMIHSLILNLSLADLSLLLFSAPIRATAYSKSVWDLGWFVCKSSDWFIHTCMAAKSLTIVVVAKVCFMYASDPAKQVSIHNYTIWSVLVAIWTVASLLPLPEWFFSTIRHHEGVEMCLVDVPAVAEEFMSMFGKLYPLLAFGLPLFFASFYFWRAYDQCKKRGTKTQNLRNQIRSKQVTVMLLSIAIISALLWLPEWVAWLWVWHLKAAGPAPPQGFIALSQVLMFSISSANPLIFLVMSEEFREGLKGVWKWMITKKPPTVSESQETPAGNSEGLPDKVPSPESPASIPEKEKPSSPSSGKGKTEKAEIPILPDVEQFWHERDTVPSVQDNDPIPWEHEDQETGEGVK
# Test: activators of human GPR151, primary screen, cell-based, PathHunter beta-arrestin, luminescence (AID 1508602);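 further: 0% = median of compound wells and 100% = cells with positive control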
# Details: PathHunter beta-arrestin GPR151 cells, at 11.2 µM, stronger effect = higher value
row,Structure (SMILES),activation
1,O=C(Cc1coc2ccc3ccccc3c12)NCc1cccnc1,1.97% (inactive)
2,CC(C)(C)c1ccc(S(=O)CC(O)CSc2nc(-c3cccs3)cc(-c3ccccc3)c2C#N)cc1 (stereo not given),0.807% (inactive)
3,O=C(Cc1csc(SCc2cccc(Cl)c2)n1)NC1CCCC1,-0.537% (inactive)
4,COc1ccc(NC(=O)c2ccc(C(=O)Nc3ccc(OC)cc3)cc2)cc1,-0.694% (inactive)
5,CC(=O)OCc1cn(-c2nonc2N)nn1,2.37% (inactive)
6,NC(=O)C12CC3CC(CC(C3)C1)C2,-0.0547% (inactive)
7,Cc1ccc(-c2nnc(NCc3ccccc3)c3ccccc23)cc1S(=O)(=O)N1CCOCC1,-0.185% (inactive)
8,CCOc1c(Cl)cc(CNCc2ccccc2)cc1OC,5.18% (active)
9,CC(NS(=O)(=O)c1ccc([N+](=O)[O-])cc1)C(=O)N/N=C/c1ccc(O)cc1 (stereo not given),0.173% (inactive)
10,COc1ccc(C2CC(c3cccs3)=NN2C(=O)CSc2nnc(CNC(=O)c3cccc(C)c3)n2Cc2ccccc2)cc1 (stereo not given),-0.0797% (inactive)
11,COc1ccc(-c2nc3cc(Cl)ccc3c(=O)o2)cc1OC,-0.243% (inactive)
12,C[C@@H](c1ccccc1)N1C(=O)[C@H]2[C@H]3[C@H](O)C=CC(=O)[C@@H]3CC[C@H]2C1=O,-1.71% (inactive)
13,CCOC(=O)c1sc2nc(SCC(=O)N(C)Cc3ccccc3)n(Cc3ccc4c(c3)OCO4)c(=O)c2c1C,5.39% (active)
14,Cc1nnc(C)n1/N=C/c1ccc(Br)cc1,0.537% (inactive)
15,O=C(Cn1c(=O)n(Cc2ccc3c(c2)OCO3)c(=O)c2cccnc21)Nc1ccc(F)cc1,-0.979% (inactive)
16,CC(=O)NS(=O)(=O)c1ccc(NC(=O)/C=C/c2ccccc2Cl)cc1,0.647% (inactive)
17,COc1ccc(C(=O)N/N=C/c2ccc(O)c3ncccc23)cc1,-2.28% (inactive)
18,CC(C)CC(C(=O)Nc1cccc([N+](=O)[O-])c1)N1C(=O)c2ccccc2C1=O (stereo not given),15.7% (active)
19,Nc1cc(=O)nc(SCC(=O)Nc2nccs2)n1-c1ccc(F)cc1,5.12% (active)
20,O=C(Nc1ccccc1)NC1(C(=O)Nc2ccc(F)cc2F)CCCCC1,0.408% (inactive)
21,O=C(Nc1ccc(Br)cc1Cl)N1CCN(c2ncccn2)CC1,-0.59% (inactive)
22,Cc1ccc(Nc2nc(-c3ccccn3)cs2)cc1C,11.2% (active)
23,CN(CC(=O)Nc1cccc(F)c1)C(=O)C1CCCCC1,-0.0765% (inactive)
24,CCc1nnc(NC(=O)CSc2nc(C)cc(C)n2)s1,-1.16% (inactive)

row,Structure (SMILES),activation
1,CN(C)C(=O)c1cc(-c2cn[nH]c2)ccc1NC(=O)OCc1ccccc1,0.0349% (inactive)
2,COC(=O)C(C)CN1CCN(Cc2ccc3c(c2)OCO3)CC1 (stereo not given),-1.4% (inactive)
3,CC(C)Cn1c(=O)c2c(nc3n2CCCN3c2ccc(Br)cc2)n(C)c1=O,-0.288% (inactive)
4,COCCN1C(=O)CC(CC(=O)NCc2nc3ccccc3[nH]2)(c2ccccc2C)C1=O (stereo not given),6.75% (active)
5,C#CCN1C(=O)S/C(=C/c2cc(Cl)c(O)c(OC)c2)C1=O,2.53% (inactive)
6,Cc1cccc(NC(=O)/C(=C\c2ccco2)NC(=O)c2ccccc2Br)c1,2.08% (inactive)
7,Cc1[nH]c2ccccc2c1/C=N/NC(=O)/C(=C/c1ccccc1O)NC(=O)c1ccccc1,-5.34% (inactive)
8,COCCN1C(=O)CC(CC(=O)N(C)C(C)C)(c2ccccc2F)C1=O (stereo not given),-1.69% (inactive)
9,COc1cc(C2C3=C(CC(C)(C)CC3=O)Nc3ccc4ncccc4c32)ccc1OC(C)=O (stereo not given),-0.317% (inactive)
10,CC(C)(C)c1ccc(OCCNC(=S)NC(=O)c2cncc(Br)c2)cc1,0.8% (inactive)
11,CCC(=O)N1CCc2cc(S(=O)(=O)CCC(=O)Nc3ccc(C(=O)OC)cc3)ccc21,0.246% (inactive)
12,CC12CCC(C(=O)Nc3cc(Cl)ccc3Cl)(CC1=O)C2(C)C (stereo not given),-0.262% (inactive)
13,O=C(CCn1cnc2c(cnn2-c2ccc(F)cc2)c1=O)NCCC1=CCCCC1,7.05% (active)
14,O=C(O)c1cc(N=Cc2cccnc2)ccc1O,0.982% (inactive)
15,Cc1ccc(NC(=O)CSc2nnc(-c3ccc(N)cc3)n2C)cc1Cl,5.78% (active)
16,COc1cccc(-c2ocnc2C(=O)Nc2ccc3nc(-c4cccnc4)oc3c2)c1,7.47% (active)
17,Nc1cc(Cl)ccc1C(=O)OCC(=O)Nc1ccc(N2CCCCC2)cc1,2.3% (inactive)
18,COc1cccc(CNC(=O)CCC(=O)N2CC(C)Oc3ccc(C)cc32)c1 (stereo not given),0.215% (inactive)
19,CN(Cc1nc(-c2ccc3c(c2)OCO3)no1)C1CCCc2ccccc21 (stereo not given),6.73% (active)
20,Cc1c(C)n2c(SCC(=O)Nc3ccc4c(c3)OCO4)nnc2[nH]c1=O,1.02% (inactive)
21,COc1ccc(NC(=O)c2cc(S(=O)(=O)N3CCCCC3)ccc2F)cc1,-0.423% (inactive)
22,COc1ccccc1Cc1nc(-c2ccc(OC)c(OC)c2)no1,1.66% (inactive)
23,C=CCSc1nc2c(c(=O)n1CC1CCCC1)C1(CCCC1)Cc1ccccc1-2,0.419% (inactive)
24,COC(=O)NNC(=S)Nc1cc(S(=O)(=O)N(C)C)ccc1C,6.15% (active)

row,Structure (SMILES),activation
1,Cc1c(C(=O)Nc2ccc(F)cc2Cl)sc2ncn(CC(=O)N3CCOCC3)c(=O)c12,-1.55% (inactive)
2,FC(F)(F)c1cccc(CNc2nc(Nc3ccc(N4CCOCC4)cc3)nc3c2ncn3-c2ccsc2)c1,0.773% (inactive)
3,COC(=O)NCCOc1ccc(C(C)(C)C)cc1,0.726% (inactive)
4,OCCCNC(=S)Nc1ccccc1F,0.421% (inactive)
5,CCOC(=O)CCC(=O)OC(C(=O)c1ccccc1)c1ccccc1 (stereo not given),0.912% (inactive)
6,NC(=S)N/N=C/c1ccc([N+](=O)[O-])cc1,-0.328% (inactive) and 5.02% (active)
7,CCOC(=O)C1=C(c2ccccc2)S/C(=C2/C(=S)C(C)(C)N(C(C)=O)c3cc(C)c(C)cc32)S1,1.9% (inactive)
8,CCCCN1C(=O)S/C(=C\c2ccc(O)c([N+](=O)[O-])c2)C1=O,-1.5% (inactive)
9,O=C1Cc2cc(S(=O)(=O)Nc3ccc(C(F)(F)F)cc3)cc3c2N1CCC3,-0.781% (inactive)
10,COc1ccc(-c2noc(N3CCC(C(=O)NCCCOC(C)C)CC3)n2)cc1,2.42% (inactive)
11,O=C(c1ncoc1-c1cccs1)N1CCN(c2ccc(C(F)(F)F)cn2)CC1,0.0668% (inactive)
12,O=C(NCCc1ccc(N2CCCC2)cc1)c1ccc(F)cc1,0.277% (inactive)
13,O=C(Nc1ccc(N2CCCC2=O)cc1)c1cncc(Br)c1,5.11% (active)
14,CC1=NN(c2cccc(Cl)c2)C(=O)/C1=C/c1ccc(-c2ccc(F)cc2)o1,1.46% (inactive)
15,CCOc1ccc(-n2c(C)nc3cc(C(=O)NCC(OCC)OCC)ccc32)cc1,-0.917% (inactive)
16,COC(=O)C1=CN(Cc2ccc(F)cc2)C=C(C(=O)OC)C1c1ccc(OC)c(OC)c1,-0.344% (inactive)
17,COc1ccc(C2(C(=O)Nc3ccc(C(=O)NCc4ccccc4)cc3)CCOCC2)cc1,0.34% (inactive)
18,O=C(COc1ccc(Cl)cc1)Nc1ccc2oc(=O)ccc2c1,1.66% (inactive)
19,COC(=O)c1ccc2c(=O)n(CCN3CCOCC3)c(SCc3cc(C(C)=O)ccc3OC)nc2c1,-0.152% (inactive)
20,CCOc1ccc(NC(=O)COc2cc(C)c(Cl)c(C)c2)cc1,-0.356% (inactive)
21,CCN(CC)C(=O)C1CCCN(c2ncc(C)c(NCc3cccc(C(F)(F)F)c3)n2)C1 (stereo not given),5.92% (active)
22,COc1ccc(C(=O)Nc2ccc(S(=O)(=O)N(C)C3CCCCC3)cc2)cc1,-0.159% (inactive)
23,Cc1nc(-c2cccc(NC(=O)C3CC(=O)c4ccccc43)c2)cs1 (stereo not given),7.17% (active)
24,O=[N+]([O-])c1ccc2ncnc(Nc3cccc(C(F)(F)F)c3)c2c1,5.31% (active)

row,Structure (SMILES),activation
1,CCN(CC)C(=O)C1CCCN(c2cc(Nc3ccccc3)nc(N)n2)C1 (stereo not given),1.77% (inactive)
2,Cn1c2ccccc2c2nnc(SCCCCC(=O)Nc3cccc4ccccc34)nc21,-1.31% (inactive)
3,CC(C)Cn1cnc2c1c(=O)[nH]c(=O)n2CC(C)C,-1.78% (inactive)
4,COCCNC(=O)c1cn(C[C@H]2CCCN(C(=O)c3conc3C)C2)nn1,1.06% (inactive)
5,O=C(Cc1cccs1)NCCC1=CCCCC1,9.81% (active)
6,O=C1CCC(CCNCCOc2ccccc2)N1CCc1ccccc1 (stereo not given),8.35% (active)
7,CN1CCN(c2ccc(-c3nc4ccc(C(=O)NCc5nc6ccccc6[nH]5)cc4s3)cc2)CC1,7.98% (active)
8,COCCCNCc1c(C(=O)O)n(Cc2ccccc2F)c2cc(OC)ccc12,1.64% (inactive)
9,CCCCSC1=C(C#N)C(c2ccc(OC)cc2)C2=C(CC(C)(C)CC2=O)N1 (stereo not given),1.78% (inactive)
10,Cc1cccc(N(C)C(=O)C2CCCN(S(=O)(=O)c3c(C)noc3C)C2)c1 (stereo not given),0.213% (inactive)
11,CCN(CC)S(=O)(=O)c1cccc(C(=O)N/N=C(\C)c2ccc(C#N)cc2)c1,-0.108% (inactive)
12,Cc1cc(N2CCCC2)nc(N2CCN(C(=O)c3ccccc3Cl)CC2)n1,0.558% (inactive)
13,CCN(CC)C(=O)C1CCCN(c2nc3ncnc(NCCc4ccc(OC)cc4)c3[nH]2)C1 (stereo not given),0.885% (inactive)
14,CNC(=O)c1ccc(CN(c2ccc(C)c(C)c2)S(C)(=O)=O)cc1,0.29% (inactive)
15,N#Cc1ccccc1CSc1nc2ccccc2o1,-1.07% (inactive)
16,O=C1CCC(CCNCc2ccccc2)N1CCc1ccccc1F (stereo not given),1.45% (inactive)
17,O=C(c1cccc(N2C(=O)c3ccccc3C2=O)c1)N1CCOCC1,-0.354% (inactive)
18,COc1ccc(Cn2cc[nH]c(=O)c2=O)cc1,-0.548% (inactive)
19,O=C(Nc1ccc2c(c1)C(=O)Nc1cc(Cl)ccc1O2)c1cccc(F)c1,-0.172% (inactive)
20,O=C(/C=C/c1ccccc1Cl)Nc1ccc(I)cc1,1.42% (inactive)
21,COc1ccc2c(c1)C=C(CN1CCN(CC3CCCCC3)C(CCO)C1)CO2 (stereo not given),5.13% (active)
22,Cc1ccc(C2CC(c3cccs3)=NN2C(=O)CSc2nnc(CNC(=O)c3cccs3)n2Cc2ccccc2)cc1 (stereo not given),-0.904% (inactive)
23,O=C(CSc1nnnn1-c1ccc2c(c1)OCCO2)NNC(=O)c1ccco1,2.23% (inactive)
